In the library only some 2.4% were active in any assay of this set; here they are far more common.
D2 PAM-1: positive allosteric modulators of human D2 dopamine receptor. HEK293 T-REx D2, calcium flux, EC20 dopamine potentiation. potentiation, % at 10 µM. 0.34% of 340,000 active. AID 485347;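 active = potentiation over 3 SD above the plate norm, cut at about 30% in these data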; note: 0% is about no effect
Target sequence (P14416 whole entry, looked up): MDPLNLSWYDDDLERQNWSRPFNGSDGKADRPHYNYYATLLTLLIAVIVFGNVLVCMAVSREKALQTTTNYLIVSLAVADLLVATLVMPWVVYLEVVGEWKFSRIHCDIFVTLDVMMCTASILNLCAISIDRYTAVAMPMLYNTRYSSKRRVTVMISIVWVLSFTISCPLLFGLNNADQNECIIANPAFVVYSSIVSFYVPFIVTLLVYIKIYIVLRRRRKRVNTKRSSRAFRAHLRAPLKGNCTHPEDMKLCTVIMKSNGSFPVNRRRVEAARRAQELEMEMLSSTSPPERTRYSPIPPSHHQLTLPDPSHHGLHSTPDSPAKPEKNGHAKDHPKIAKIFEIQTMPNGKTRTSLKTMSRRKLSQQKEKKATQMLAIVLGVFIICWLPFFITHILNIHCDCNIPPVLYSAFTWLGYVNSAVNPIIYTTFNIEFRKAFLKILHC
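Tetracycline-induced Hek293 Trex D2 cells, force-coupled to calcium, loaded with no-wash calcium dye. Compound added with 180 s kinetic read for agonism, then EC20 dopamine and a further 180 s read for potentiation.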
D2 ag-1: activates the human D2 dopamine receptor; 0.084% of 360,000 active; DiscoveRx PathHunter D2 beta-arrestin, luminescence, 90 min; 100% = 57 uM dopamine signal; activation, % (test concentration not listed); P14416; in the data active = activation above about 40%; inconclusive = between about 15% and that limit
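Agonist mode: compounds alone added to overnight-plated D2 PathHunter cells for 90 min at 37 C, with 57 uM final dopamine (EC100) defining full response. Beta-arrestin recruitment detected by chemiluminescent reagent, read after 1 h at ambient temperature.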
D2 antag: antagonists of human D2 dopamine receptor; HEK293 TREx D2 cells, calcium flux, dopamine EC80; inhibition, % at 10 µM; 2% of 340,000 active; AID 485344; in the data active = inhibition above about 30%; inactive = below that, where a call was filed; note: 0% is about no effect
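Calcium flux kinetic readout in an inducible HEK293 TREx D2 line plated overnight at 30 C. After 180 s compound exposure, an EC80 dopamine challenge follows with another 180 s kinetic read to detect antagonism.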
D2 ag-2: activates the human D2 dopamine receptor. HEK293 T-REx D2 cells, calcium flux agonist mode. P14416. 0.53% of 340,000 active. AID 485358. activation, % at 2 µM;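 active = activation over 3 SD above normal in the single-dose calcium agonist read, cut at about 30% in these data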; note: 0% is about no effect
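Calcium-flux readout, 1 cycle/sec over 180 s following compound pin transfer, in inducible HEK293 Trex D2 cells (force-coupled); dopamine controls included. Positive calcium responses during this window marked compounds as potential agonists.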
D2 PAM-2: positive allosteric modulators of human D2 dopamine receptor; 0.23% of 360,000 active; DiscoveRx D2 beta-arrestin cells, luminescence, 90 min; 100% = 57 uM dopamine signal; AID 624464; potentiation, % (test concentration not listed); P14416; in the data active = potentiation above about 50%; inconclusive = mostly about 30% to 49%
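PathHunter beta-arrestin assay in DiscoveRx D2 cells. Compounds were added with an EC20 of dopamine (50 nM final) for 90 min at 37 deg C. Luminescence was read 1 h after detection reagent, with 57 uM dopamine as the EC100 control.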
* hit, by the source's call.

How did Cc1ccc(OCc2nnc(SCC(=O)Nc3ccccc3C(C)C)o2)cc1 do in these assays?
D2 PAM-1: 8; D2 ag-2: 1

What do the screens show for `CCOc1ccc(NC(=O)c2sc3nc4c(cc3c2N)CN(Cc2ccccc2)CC4)cc1`?
D2 PAM-1: 0; D2 ag-2: 1

How did O=S1(=O)CC(O)C(NCc2ccco2)C1 (stereo unspecified) do in these assays?
D2 PAM-1: -6; D2 ag-1: 0; D2 antag: 34*; D2 ag-2: 1; D2 PAM-2: -11

What do the screens show for `CCn1c(COc2cccc3ccccc23)nnc1SCC(N)=O`?
D2 PAM-1: 37*; D2 ag-1: -3; D2 antag: -15; D2 ag-2: 1; D2 PAM-2: -6

What do the screens show for `CC(C)CCNC(=O)COc1ccc2c(c1)C(=O)CC(C)(C)O2`?
D2 PAM-1: -1; D2 ag-1: -2; D2 antag: 0; D2 ag-2: 0; D2 PAM-2: 2

How did O=c1cc(CN2CCN(Cc3ccccc3)CC2)c2cc(Cl)ccc2o1 do in these assays?
D2 PAM-1: -7; D2 ag-1: -8; D2 antag: 4; D2 ag-2: -1; D2 PAM-2: -47

How did CN(c1ccccc1)S(=O)(=O)c1cccc(NC(=O)CN2CCc3ccccc3C2)c1 do in these assays?
D2 PAM-1: -13; D2 ag-1: inconclusive; D2 antag: 33*; D2 ag-2: 28; D2 PAM-2: 16

Results for Cn1cnc2c(=O)oc3ccc(S(=O)(=O)N4CCN(c5cccc(C(F)(F)F)c5)CC4)cc3c21 ?
D2 ag-2: 0

What do the screens show for `COCCn1nnnc1C(c1cc2cccc(C)c2[nH]c1=O)N1CCN(c2ccccc2F)CC1` (stereo unspecified)?
D2 PAM-1: -11; D2 ag-1: -1; D2 antag: 34*; D2 ag-2: 12; D2 PAM-2: -38

How did CCCCOc1ccccc1Cn1c(=O)oc2ccc(C)cc21 do in these assays?
D2 PAM-1: 7; D2 ag-1: 1; D2 antag: 31*; D2 ag-2: 1; D2 PAM-2: -4

How did CCOC(=O)C1=C(CC)Nc2ccccc2N=C1NC(=O)Nc1ccccc1OC do in these assays?
D2 PAM-1: -26; D2 ag-1: -4; D2 antag: 51*; D2 ag-2: -1; D2 PAM-2: -17

Results for COC(=O)c1ccc2c(C)c(C(C)(C)O)[nH]c2c1 ?
D2 PAM-1: -9; D2 ag-1: 3; D2 antag: 45*; D2 ag-2: 0; D2 PAM-2: 3

What do the screens show for `CN1CCN(CC(=O)Nc2ccccc2[N+](=O)[O-])CC1`?
D2 PAM-1: -4; D2 ag-1: -3; D2 antag: -6; D2 ag-2: 1; D2 PAM-2: -22

Results for COc1cc(CN2CCN(C(=O)CC(C)C)CC2)cc(OC)c1OC ?
D2 PAM-1: 2; D2 ag-1: 1; D2 antag: -1; D2 ag-2: 0; D2 PAM-2: 3

How did CCC(c1ccc(O)c(O)c1)C(CC)c1ccc(O)c(O)c1 (stereo unspecified) do in these assays?
D2 ag-1: 59*; D2 PAM-2: 16

What do the screens show for `O=C(O)CC(NC(=O)C1CCCCC1)c1cc([N+](=O)[O-])ccc1Cl` (stereo unspecified)?
D2 PAM-1: 3; D2 ag-1: -5; D2 antag: -14; D2 ag-2: 0; D2 PAM-2: -4

Results for CCCc1nn2c(=O)cc(COC(=O)c3cccc(NC(=O)c4ccc(OCC)cc4)c3)nc2s1 ?
D2 PAM-1: 1; D2 ag-2: 0

What do the screens show for `COc1ccc(/C(C)=N/Nc2nccnc2Cl)cc1`?
D2 PAM-1: 10; D2 ag-1: 5; D2 antag: 36*; D2 ag-2: 0; D2 PAM-2: -5

Results for Cn1c(=O)c2sccc2n2c(CCCC(=O)NCc3ccc(F)cc3)nnc12 ?
D2 PAM-1: 33*; D2 ag-1: -1; D2 antag: -12; D2 ag-2: 2; D2 PAM-2: -8

What do the screens show for `Cc1cccc(N=c2c([N+](=O)[O-])nn(-c3ccc(Cl)cc3)n2O)c1`?
D2 PAM-1: 2; D2 ag-1: 11; D2 antag: 10; D2 ag-2: 1; D2 PAM-2: inconclusive

What do the screens show for `COc1ccc(/C=C2\SC(=O)N(CCNC(=O)C3CC(=O)N(c4ccccc4)C3)C2=O)cc1` (stereo unspecified)?
D2 PAM-1: 37*; D2 ag-1: 1; D2 antag: -8; D2 ag-2: 0; D2 PAM-2: 2

How did CC(C)OP(=O)(OC(C)C)C(Nc1ccc(C(=O)O)cc1)c1ccccc1 (stereo unspecified) do in these assays?
D2 PAM-1: 30*; D2 ag-1: -7; D2 antag: -4; D2 ag-2: 1; D2 PAM-2: -7

Results for CCC1CCCCN1CCCNC(=O)CSc1nc2nc(C)c(Cc3ccccc3Cl)c(C)n2n1 (stereo unspecified) ?
D2 PAM-1: 31*; D2 ag-1: -5; D2 antag: -6; D2 ag-2: 0; D2 PAM-2: -17

How did CC(CCc1ccccc1)NC(=O)CN1CCN(Cc2ccccc2)C1=O (stereo unspecified) do in these assays?
D2 PAM-1: -7; D2 ag-1: -2; D2 antag: -7; D2 ag-2: 1; D2 PAM-2: -4

Results for Cc1ccc(C)c(N2CCN(Cc3nnnn3C3CCCCC3)CC2)c1 ?
D2 PAM-1: 13; D2 ag-1: -2; D2 antag: 7; D2 ag-2: 1; D2 PAM-2: -8

What do the screens show for `CCOc1ccccc1CN1C(=O)c2ccccc2C1C(=O)NC1CCCCCC1` (stereo unspecified)?
D2 PAM-1: -4; D2 ag-2: 0

How did N=C(N)SCc1nc2ccccn2c1Br do in these assays?
D2 PAM-1: -3; D2 ag-1: 0; D2 antag: 2; D2 ag-2: 0; D2 PAM-2: -22

Results for CC(=O)Nc1sc2c(c1-c1nc3ccccc3s1)CCN(C(C)C)C2 ?
D2 PAM-1: -2; D2 ag-1: -6; D2 antag: -7; D2 ag-2: 47*; D2 PAM-2: -18

Results for O=C(COc1ccccc1)NCC(c1ccco1)N1CCN(c2ccccc2F)CC1 (stereo unspecified) ?
D2 PAM-1: -5; D2 ag-1: inconclusive; D2 antag: 0; D2 ag-2: 34*; D2 PAM-2: -5

How did Cc1ccnc(SCCn2c(N3CCCCC3)nc3c2c(=O)[nH]c(=O)n3C)n1 do in these assays?
D2 PAM-1: 31*; D2 antag: -3; D2 ag-2: 0

Results for CCCCOC(=O)/C=C/c1ccc(OC(=O)OC)c(OC(=O)OC)c1 ?
D2 PAM-1: -4; D2 ag-1: 3; D2 antag: 74*; D2 ag-2: 0; D2 PAM-2: -9

What do the screens show for `CCOC(=O)C1CCN(C(=O)CN(c2ccc(Cl)c(C(F)(F)F)c2)S(C)(=O)=O)CC1`?
D2 PAM-1: 15; D2 ag-1: -3; D2 antag: -4; D2 ag-2: 0; D2 PAM-2: -16

From PubChem
